Many of the other results were omitted from the sample, so hits are more common in it than they were.
GIRK2 activator: Activates human GIRK2-containing potassium channels. activation (% efficacy), % for hits at 37.5 µM. 34,000 tested, under 10 active. AID 1259324. HEK293 GIRK2/NPY4 cells, thallium flux fluorescence. P48051;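 active = primary screen hit, no activity in plain HEK293 cells, and in GIRK2-only cells above 5% efficacy rising with concentration; inactive = the rest, including fluorescent compounds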;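 also: efficacy is normalized control-subtracted fluorescence 15 s after thallium addition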
GluA2 TARP mod: modulators of AMPA receptor GluA2-stargazin complexes. HEK293 GluA2+stargazin, membrane potential dye (FDSS), glutamate EC50; hits were called plate by plate, in both directions. O88602+P19491. 40,000 compounds, 3.5% hits. calls only at 30 µM. AID 1259245;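 active = any of four per-well response measures lying three or more SD from its plate-wide compound average, in either direction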
Target sequence (O88602 whole entry, looked up): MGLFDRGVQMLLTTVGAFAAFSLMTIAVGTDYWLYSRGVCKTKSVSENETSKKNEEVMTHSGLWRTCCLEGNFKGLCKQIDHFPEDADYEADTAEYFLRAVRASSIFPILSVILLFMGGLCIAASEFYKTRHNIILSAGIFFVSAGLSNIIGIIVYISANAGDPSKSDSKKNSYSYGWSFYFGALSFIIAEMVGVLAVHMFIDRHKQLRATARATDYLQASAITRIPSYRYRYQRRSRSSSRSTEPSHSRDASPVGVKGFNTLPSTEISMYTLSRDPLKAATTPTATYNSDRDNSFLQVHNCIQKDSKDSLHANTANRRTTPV
Target sequence (P19491 whole entry, looked up): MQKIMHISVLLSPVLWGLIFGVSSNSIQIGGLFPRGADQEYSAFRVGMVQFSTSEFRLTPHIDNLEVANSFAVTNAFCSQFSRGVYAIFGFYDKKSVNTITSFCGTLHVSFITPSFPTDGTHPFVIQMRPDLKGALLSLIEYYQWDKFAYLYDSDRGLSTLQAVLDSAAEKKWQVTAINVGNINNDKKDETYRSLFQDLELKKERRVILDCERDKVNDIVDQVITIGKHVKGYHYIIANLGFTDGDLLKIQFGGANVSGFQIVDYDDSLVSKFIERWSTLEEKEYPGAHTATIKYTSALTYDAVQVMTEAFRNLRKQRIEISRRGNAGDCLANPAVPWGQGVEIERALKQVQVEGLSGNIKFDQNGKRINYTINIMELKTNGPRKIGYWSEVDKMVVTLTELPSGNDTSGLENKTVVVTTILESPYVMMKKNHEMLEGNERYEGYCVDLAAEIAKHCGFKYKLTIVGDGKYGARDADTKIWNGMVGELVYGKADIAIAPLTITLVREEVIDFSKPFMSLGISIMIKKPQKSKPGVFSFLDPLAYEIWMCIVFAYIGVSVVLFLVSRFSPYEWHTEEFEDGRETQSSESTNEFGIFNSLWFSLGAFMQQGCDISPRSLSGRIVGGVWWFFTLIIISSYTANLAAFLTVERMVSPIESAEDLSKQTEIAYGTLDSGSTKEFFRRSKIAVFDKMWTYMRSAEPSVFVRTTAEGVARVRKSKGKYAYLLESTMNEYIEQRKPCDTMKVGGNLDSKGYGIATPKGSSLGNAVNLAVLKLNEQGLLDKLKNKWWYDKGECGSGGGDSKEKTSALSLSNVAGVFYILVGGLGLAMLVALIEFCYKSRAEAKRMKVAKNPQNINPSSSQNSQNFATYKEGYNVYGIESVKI
The depositor's hits bear a star; i = inactive; . = no result given; + = active, no number; [ ] = dose if it differs, or a comment.

SMILES | GIRK2 activator | GluA2 TARP mod
COc1ccc(Cl)cc1NC(=O)Nc1ccc(CN2CCN(C)CC2)cc1 | 14%*[75 µM] | i
COc1ccc(NS(=O)(=O)c2ccc3c(c2)CCCC3)cc1N1CCCCC1=O | i | i
Cn1nnnc1SCC(=O)N1CCN(CCn2ncccc2=O)CC1 | i | .
O=C(NCc1ccccc1Cl)c1coc(NC(=O)c2ccco2)n1 | i | i
CCCNC(=O)CSc1cc(N2CCOCC2)ncn1 | i | i
CCSc1ccccc1C(=O)N1CCN(c2ncnc3c2nnn3-c2ccc(C)cc2)CC1 | . | i
O=C(NC1CC(=O)N(c2ccccc2)C1)c1ccccc1C(F)(F)F (centres undefined) | . | i
NC(=O)CSc1nc(-c2ccccc2)c(NC(=O)CCc2ccccc2)s1 | i | +
COCCn1c(=S)[nH]c2cc(C(=O)N3CCc4ccccc4C3)ccc2c1=O | i | +
COc1ccc(CNC(=O)C(=O)Nc2ccc(NC(C)=O)cc2)cc1 | i | i
CCOc1ccc(CCNc2nccn(-c3ccc(Cl)cc3)c2=O)cc1OCC | . | i
Cn1c(=O)c2c(nc(N3CCCCCC3)n2CC(O)c2ccccc2)n(C)c1=O (centres undefined) | i | i
O=C(/C=C/c1ccc([N+](=O)[O-])cc1)N(CCN1CCOCC1)c1nc2ccccc2s1 | . | i
COCCn1c(-c2ccc(F)cc2)nc2c(c(=O)c3ccccc3n2C)c1=O | . | i
CC(O)(CNC(=O)C1(c2ccccc2)CCOCC1)c1ccc(-c2ccccc2)cc1 (centres undefined) | i | i
O=C(NCC1CCN(S(=O)(=O)C2CC2)CC1)c1ccccc1C(F)(F)F | i | i
CCc1ccc(NC(=O)C(=O)Nc2ccc([N+](=O)[O-])cc2)cc1 | . | i
COc1ccc(OC)c(NC(=O)CSc2ccc(NC(C)=O)nn2)c1 | i | .
CCCNC(=O)Cn1cc(OC)c(=O)cc1CSc1nc(C)cc(C)n1 | i | +
CSc1ccccc1NC(=O)c1ccc(=O)n(Cc2ccccc2F)c1 | i | i
NC(=O)c1ccc(NC(=O)C2CCCN(C(=O)NC3CC3)C2)cc1 (centres undefined) | i | i
O=C(Cc1ccc(F)cc1)Nc1cc(-c2cccs2)nn1CCO | i | i
Cc1cc(NC(=O)c2ccc(N3CCCCC3)nn2)on1 | i | +
CC(=O)Nc1ccc(S(=O)(=O)N2CCN(c3cc(Cl)ccc3C)CC2)cc1 | . | i
O=C(Nc1nnc(-c2ccc(Br)s2)o1)c1ccc(Cl)s1 | i | +
SMILES | GIRK2 activator | GluA2 TARP mod
Cc1cccc(-n2nc3c(c2NC(=O)C(=O)NCc2ccco2)CS(=O)(=O)C3)c1 | i | i
COc1ccc(-n2c(C)cn3c4c(=O)n(CC(N)=O)c(=O)n(C)c4nc23)cc1 | . | i
COc1ccc(-c2nnc3ccc(OCCNC(=O)Nc4ccc(F)cc4)nn23)cc1 | i | +
Cc1cc(C(=O)Nc2cccc(N3CCCC3=O)c2)ccc1[N+](=O)[O-] | i | +
COc1ccc(CC(=O)Nc2ccc(CC(=O)N3CCCC3)cc2)cc1 | i | i
CCOC(=O)N1CCC(NC(=O)C(=O)Nc2ccccc2F)CC1 | i | .
CCc1nnc(NC(=O)CSc2nnnn2-c2cccc(C)c2)s1 | i | i
O=C(Nc1ccccc1I)c1ccc(-c2ccc([N+](=O)[O-])cc2)o1 | . | i
Cc1cnn(C)c1C(=O)Nc1nnc(C2CCCCC2)o1 | i | .
O=C(NCc1ccccc1)C(=O)NCC1CCN(Cc2ccco2)CC1 | i | i
Cc1cccc(Cn2c(=O)c3nscc3n(CC(=O)Nc3ccccc3C)c2=O)c1 | i | i
COc1ccc(CC(=O)Nc2cc(C3CC3)nn2-c2nc(C)cc(=O)[nH]2)cc1OC | i | i
CC(=O)Nc1ccc(S(=O)(=O)NCCNc2ccc(Nc3cccc(C)n3)nn2)cc1 | i | .
NC(=O)Cn1nnn(-c2ccc(NC(=O)c3cnccn3)cc2)c1=O | i | i
O=C(c1ccc(N2CCCCS2(=O)=O)cc1)N1CCOCC1 | i | i
Cn1c(=O)c(C(=O)NCCc2c[nH]c3ccccc23)cc2cccnc21 | i | i
CCN(CC)c1ccc(NC(=O)c2csc3c2CCCC3)cc1 | . | i
O=c1nc(SCc2cccc(Cl)c2)c2c(n1CC1CCCO1)CCCC2 (centres undefined) | i | +
Cc1ccc(NC(=O)C(=O)N2CCN(c3cccc(Cl)c3)CC2)c([N+](=O)[O-])c1 | . | i
O=C(NCCc1nc2ccccc2[nH]1)OCc1ccccc1 | . | i
O=C(NCCN1CCOCC1)C(=O)Nc1ccc(F)c([N+](=O)[O-])c1 | i | i
CCOc1ccccc1NC(=O)CSc1cc(N2CCCC2)ncn1 | i | i
CCn1cc(C(=O)Nc2ccc(Br)c(C)c2)c(=O)c2ccc(C)nc21 | . | i
COc1ccc(Cl)cc1NC(=O)C(=O)NCC(O)c1ccsc1 (centres undefined) | i | i
COc1ccc(-n2nc3c(c2NC(=O)C(=O)N2CCCC2)CSC3)cc1 | i | +
SMILES | GIRK2 activator | GluA2 TARP mod
COc1cccc(-c2cc(CC(=O)NCCCN3CCOCC3)no2)c1 | i | +
Cn1nc(-c2ccccc2)cc1C(=O)Nc1cccc(-c2cnc3n2CCC3)c1 | i | +
CC(C)Cc1ccc(S(=O)(=O)Cc2nc(-c3ccccc3Cl)no2)cc1 | i | i
COc1ccc(NC(=O)CCc2csc(NS(=O)(=O)c3ccccc3)n2)cc1OC | i | i
COCCNC(=O)Cn1nc2c(c1NC(=O)/C=C\c1ccc3c(c1)OCO3)CSC2 | i | i
COc1cc(S(=O)(=O)Nc2cc(Cl)ccc2O)c(OC)cc1Cl | i | +
COc1ccc(SCCC(=O)Nc2nnc(-c3ccc4c(c3)OCCO4)o2)cc1 | i | i
O=C(NCc1ccsc1)c1cccc(C(F)(F)F)c1 | i | +
COc1ccc(S(=O)(=O)NCC(c2ccco2)N(C)C)cc1 (centres undefined) | . | i
COc1ccc(/C=C/c2nc3ccccc3s2)cc1S(=O)(=O)N1CCCCC1 | . | +
O=C(Nc1ccc(N2CCCS2(=O)=O)cc1)C1CCCCC1 | . | i
O=C(CCc1csc(NC(=O)c2ccc[nH]c2=O)n1)NCc1ccc2c(c1)OCO2 | i | i
COc1ccc(C)cc1N1CCCn2c1nc1c2c(=O)n(CCc2ccccc2)c(=O)n1C | . | i
CCN1C(=O)N(c2cc(C)ccc2C)C2CS(=O)(=O)CC21 (centres undefined) | i | i
Cc1cccc(OCC(=O)Nc2ccc3c(c2)N(CCC(C)C)C(=O)C(C)(C)CO3)c1 | . | i
COc1ccc(NC(=O)CSc2ccc(NC(=O)c3ccco3)nn2)cc1OC | i | +
COc1ccc(-c2noc(Cn3ccn4nc(-c5cccs5)cc4c3=O)n2)cc1OC | i | i
O=C(NCc1cccs1)C(=O)NCC1CCN(Cc2cccs2)CC1 | i | i
O=S(=O)(NCC1CCN(C2CCCC2)CC1)c1ccc2c(c1)CCCC2 | i | +
O=C(Nc1ccc2c(c1)CN(S(=O)(=O)c1ccccc1)CC2)c1cnccn1 | i | +
